Assay results as given in PubChem BioAssay AID1347417 (National Center for Advancing Translational Sciences (NCATS), 2020).
The campaign covered roughly 120,000 compounds. About 5,300 (4.4%) were called active. About 22% were inconclusive and are not listed. Many of the other results were omitted from the sample, so actives are more common in it than they were. Unmarked numbers belong to inactive results. Calls follow the shape of the dose curve; as a rule, active = well fitted inhibition curve with a large enough effect; inconclusive = small, poorly fitted or top-dose-only effect; inactive = no such curve, though single readings can be large or run the other way.

Assay: qHTS Primary assay for Inhibitors of Plasmodium falciparum Dd2 growth in vitro; also: nearly all actives have a fitted effect of over 65% in size;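 as to activity, negative = inhibition: plate controls were DMSO vehicle for no effect and reference drug for full effect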
Conditions: P. falciparum Dd2 growth, SYBR Green, 72 h; series mostly up to 28.9 µM; activity, negative = inhibition: at the top concentration
Procedure, shortened: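 Readout: SYBR Green fluorescence, 485 nm excitation, 535 nm emission, after ~16 h lysis at 37C. Before that, Dd2-infected red cells (2.5% hematocrit) grew 72 h with compound, 29 uM top final concentration.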
Potency is read from the fitted curve at half-maximal effect.

Structure (SMILES) | outcome | activity, negative = inhibition | Potency
Cc1ccc(C2CCN(C(=O)c3cnn(-c4ccccc4Cl)c3C3CCN(C(=O)OC(C)(C)C)CC3)C2)cc1 (stereo not given) | – | – | 3.98 µM (active)
COc1cccc(CC(=O)NC2CCN(c3cc(-c4ccccc4)[nH]n3)C2)c1 (stereo not given) | – | -15.8% | –
CCOc1ccc2c(n1)CCN(C(=O)Nc1ccc(OC)cc1C)C2 | – | -3.34% | –
COCCNC(=O)C[C@@H]1C[C@H]2O[C@H](CNC(=O)Nc3cccc(Cl)c3)[C@@H](O)[C@H]2O1 | – | 20.7% [at 44.1 µM] | –
COc1ccccc1CN1CC[C@H](CNC(C)=O)[C@H](N(C)C)C1 | – | -2.3% | –
Cc1noc(-c2ccco2)c1C(=O)NC(C)c1ccccc1 (stereo not given) | – | -24.3% | –
CC(=O)N(C1CC1)C1CCOC2(CCN(C(=O)CCc3ccccc3)CC2)C1 (stereo not given) | – | 31.1% | –
N#Cc1cccc(C(=O)NC2CCN(c3cc(-c4ccc(Cl)cc4)[nH]n3)C2)c1 (stereo not given) | – | -18.8% | –
CCOc1ccc(OCC)c(Nc2nc3ccccc3n3nnnc23)c1 | – | 12.6% | –
Cc1ccccc1CCNC(=O)C1CCN(c2nc3ccccc3nc2C(F)(F)F)CC1 | – | 18.8% | –
CSc1ccc(C2c3c(oc4ccccc4c3=O)C(=O)N2CCCN2CCOCC2)cc1 (stereo not given) | – | -11% | –
Cc1ccccc1-c1ccc(C(=O)NCCCn2ccnc2C(C)C)cn1 | – | -12.5% | –
Cc1cc(Cn2cc3c4c(cccc42)[C@H](CC(C)C)N[C@H](C(=O)N2CCCCCC2)C3)no1 | inactive | – | –
C[C@@H]1CN(C(=O)c2ccc(-c3ccn[nH]3)cc2)CC[C@@]1(O)C1CCOCC1 | – | -4.28% | –
CC#CCn1cc2c3c(cccc31)[C@H](CC(C)C)N[C@H](C(=O)NCc1ccccc1OC)C2 | – | -14.8% | –
Cc1nc(C(=O)N2CC[C@H](NC(=O)c3snnc3C)C[C@H]2C(=O)N[C@H](CC(C)C)C(N)=O)cs1 | – | 4.58% | –
OC1CC([C@@H](Cc2ccccn2)NC2CCC3(CCNCC3)CC2)C1 (stereo not given in full) | – | -1.91% | –
O=C(CCc1ccccc1)NCCn1cccc1-c1nc(-c2ccc3c(c2)OCO3)no1 | – | – | 7.08 µM (active)
COc1ccc(Nc2ncc(C(=O)Nc3cc(C)ccc3OC)c3ccccc23)cc1 | – | -11.9% | –
CNC(=O)CCC[C@H]1NC[C@@H]2CCCN3CCC[C@H]1[C@H]23 | – | 5.79% | –

Structure (SMILES) | outcome | activity, negative = inhibition | Potency
O=C(Cn1nc(-c2ccccc2)n(CCc2ccccc2)c1=O)NC1CC1 | – | -4.11% | –
Cc1ccccc1NC(=O)CCOc1ccccc1 | – | -14.8% | –
Cc1noc(-c2cccn3c(CNC(=O)CCc4ccccc4)nnc23)n1 | – | -21% | –
O=C(CCc1ccccc1)NCc1ccc2c(c1)CCN2C(=O)c1ccccc1 | inactive | – | –
C[S+](=O)([O-])N1Cc2ccccc2CC2(CCN(Cc3cccnc3)CC2)C1 | – | -18.3% | –
Cc1cccc(C(=O)N2CCC(CC(=O)NCc3ccccc3)C2)c1 (stereo not given) | – | 23.5% | –
CC(C)(C)C(=O)Cn1ccn2nc3c(c2c1=O)CCCC3 | – | -23.6% | –
CC(C)c1ccc(N2C(=O)N[C@@H]3CCN(C(=O)c4ccc(C(C)(C)C)cc4)[C@@H]3C2=O)cc1 | inactive | – | –
CCC(CC)NC(=O)C1Cn2cccc2C(=O)N1 (stereo not given) | inactive | – | –
CCCN1CCc2nc(N3CCN(C)CC3)ncc2C1 | – | 36.4% [at 5.79 µM] | –
CCc1cc(=O)n(CC(=O)Nc2ccccc2F)c(-c2cccc(F)c2)n1 | inactive | – | –
CC(C)CN1CCOC[C@H](Oc2ccc(S(C)(=O)=O)cc2)C1 | – | -22.7% [at 44.1 µM] | –
Cc1ccc(NC(=O)N2CC[C@H]3C(=O)NCCCCCN(Cc4cccnc4)[C@@H]3C2)cc1C | – | – | 8.91 µM (active)
Cc1ccc(CN2CCC(CNC(=O)c3cnn(-c4ccccc4Cl)c3C3CCN(C(=O)OC(C)(C)C)CC3)CC2)cc1 | – | – | 2.82 µM (active)
CCN(CC)c1ccc(NC(=O)CN2CCN(CC(=O)Nc3ccc(Cl)cc3)CC2)cc1 | – | – | 8.91 µM (active)
O=S(=O)(c1cccs1)N1CCC(OC2CCN(Cc3ccccc3)CC2)CC1 | – | – | 3.55 µM (active)
O=C(CC1COCCN1)NCCc1nc(-c2ccccn2)no1 (stereo not given) | – | 2.23% | –
O=C(c1ccc(C(F)(F)F)cc1)N1CCn2c(nn(-c3cccc(Cl)c3)c2=O)C1 | – | -12.9% | –
COc1cccc(C(=O)N2CCC(N3CCCCCC3=O)CC2)c1 | – | 2.85% [at 44.1 µM] | –
CCOc1ccc2c(n1)CCN(C(=O)c1ccccc1C)C2 | – | 23.4% | –

Structure (SMILES) | outcome | activity, negative = inhibition | Potency
CN(C)S(=O)(=O)N1CCC(Oc2ccc(C(=O)NC3(C)CC3)cc2)CC1 | – | -8.77% | –
CC(C)c1noc(-c2cn(C3CCN(C(=O)COc4ccc(F)cc4)CC3)nn2)n1 | – | – | 10 µM (active)
COc1ccccc1C(=O)N1CCCC(n2cc(-c3nc(-c4ccccc4)no3)nn2)C1 (stereo not given) | – | -20.6% | –
COCCNc1ncccc1-c1noc([C@@H]2CCCN2Cc2ccc3c(c2)OCO3)n1 | – | -24% [at 44.1 µM] | –
C#CCOc1ccc(C2CC(=O)Nc3c2c(C)nn3-c2nc(C)cc(C)n2)cc1 (stereo not given) | – | -28.9% | –
COc1cccc(S(=O)(=O)N2CCCN(C(=O)C3CC3)c3ccccc32)c1 | – | -17.6% | –
Cc1cccc(C(=O)N2CC(c3nnc(C(C)C)o3)C3(CCOCC3)C2)c1 (stereo not given) | – | -19.4% | –
Cc1cccc(CC(=O)N2CCC(c3noc(COCC4CC4)n3)CC2)c1 | – | -11.1% | –
COc1ccccc1CN1CCC(CNC(=O)c2cnn(-c3ccccc3Cl)c2C2CCN(C(=O)OC(C)(C)C)CC2)CC1 | – | – | 2.51 µM (active)
CCc1nc2ccc(C(=O)N3CCN(c4cc(Cl)ccc4C)CC3)cc2nc1CC | – | – | 11.2 µM (active)
Oc1ccccc1CN1C[C@H](O)C[C@H]1c1nc(Cc2ccc(F)cc2Cl)no1 | inactive [at 44.1 µM] | – | –
CCCn1c2ccccc2c2cnn(CC(=O)NCC3CCN(Cc4ccc(C)cc4)CC3)c(=O)c21 | – | -18.4% | –
CC1CCN(C(=O)C[C@@H]2c3nc(NC(=O)c4ccnc(Cl)c4)sc3C[C@@H]3[C@](C)(CO)[C@H](O)CC[C@]32C)CC1 | – | – | 6.31 µM (active)
CC(=O)N1CCC(C(=O)NCC(=O)N2CCCCCCNC(=O)CC2c2ccccc2)CC1 (stereo not given) | – | 28.6% | –
COc1ccc(Nc2cc3c(nc2-c2ccccc2)nc(C(=O)NCCN(C)C)n3C)cn1 | – | -23.9% | –
O=C(NC1CCCCC1)N1C[C@@H]2C[C@H](C1)c1c(NS(=O)(=O)c3ccccc3)ccc(=O)n1C2 | – | 20.8% | –
COCc1cc(CC2(NCC(C)(C)C)COC2)no1 | – | -17.5% [at 44.1 µM] | –
Cn1nc2c(c1NC(=O)Cn1nc3c(cc1=O)CCCC3)CSC2 | – | -25.3% | –
CSc1ccccc1NC(=O)CCS(=O)(=O)c1nc(-c2cccs2)cc(C(F)(F)F)n1 | inactive | – | –
COCC(=O)NC1CCC12CCN(S(=O)(=O)c1c(C)noc1C)CC2 (stereo not given) | – | -17.4% | –
